Data from the supplement of paper PMC12645437, “Orthogonal IMiD-Degron Pairs Induce Selective Protein Degradation in Cells” (ACS Chemical Biology, 2025).
Whole data set: some 8,300 sequences, median “log2 fold change of degron read counts, EGFP-low vs EGFP+ sorted cells (limma voom), compound-induced degradation” near -1.1, cut for the highest 2% near 3.2. This is one part of a sample in which the highest values are shown more often than they occur.

Molecular target: T1, CRBN, Q96SW2
T1 chain: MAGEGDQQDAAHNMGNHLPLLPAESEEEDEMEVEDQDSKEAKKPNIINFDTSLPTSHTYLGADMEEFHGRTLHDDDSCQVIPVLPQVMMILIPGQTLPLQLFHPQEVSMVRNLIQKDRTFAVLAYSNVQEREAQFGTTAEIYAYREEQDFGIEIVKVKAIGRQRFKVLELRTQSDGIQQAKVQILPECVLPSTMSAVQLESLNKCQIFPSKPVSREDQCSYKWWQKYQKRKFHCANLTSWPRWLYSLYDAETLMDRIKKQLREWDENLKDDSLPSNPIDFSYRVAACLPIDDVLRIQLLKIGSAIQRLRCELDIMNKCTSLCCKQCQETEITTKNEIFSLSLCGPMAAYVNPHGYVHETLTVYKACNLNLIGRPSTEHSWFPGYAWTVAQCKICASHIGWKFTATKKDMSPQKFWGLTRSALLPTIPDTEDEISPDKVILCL
Test: log2 fold change of degron read counts, EGFP-low vs EGFP+ sorted cells (limma voom), compound-induced degradation; higher = more compound-induced degradation of the degron-EGFP fusion; degrons are variants of IKZF1/3 zinc finger 2; compound dose not given here
Settings: Jurkat, 18 h

[1] = compound: compound 19 (5-tert-butyl-thalidomide)
[2] = compound: compound 22 (5-morpholino-thalidomide)
[3] = compound: compound 33 (diphenyl IMiD analogue)
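Also: pooled lentiviral library of zinc finger degron-EGFP fusions in mCherry-positive Jurkat cells, FACS-sorted after compound exposure, with degron abundance counted by next-generation sequencing.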

| Sequence | log2 fold change of degron read counts [1] | log2 fold change of degron read counts [2] | log2 fold change of degron read counts [3] | log2 fold change of degron read counts (compound: thalidomide) |
| --- | --- | --- | --- | --- |
| LYCNQCGFYCTQKGNLLRHIKL [46L_47Y_49N_50Q_52G_53F_54Y_55C_67L_, Q9UKT9] | -0.857 | -0.989 | -0.803 | -0.772 |
| FRCPICGAVFTQKGNLLRHIKL [46F_47R_49P_50I_52G_53A_54V_55F_67L_, Q9UKT9] | -1.19 | -0.551 | 1.51 | 1.37 |
| FECPICGAVFTQKGNLLRHIKL [46F_47E_49P_50I_52G_53A_54V_55F_67L_, Q9UKT9] | 0.283 | -0.0372 | 2.77 | 3.33 |
| FTCPICGAVFTQKGNLLRHIKL [46F_47T_49P_50I_52G_53A_54V_55F_67L_, Q9UKT9] | 0.104 | 2.31 | 2.43 | 2.95 |
| FACPICGAVFTQKGNLLRHIKL [46F_47A_49P_50I_52G_53A_54V_55F_67L_, Q9UKT9] | 2.91 | 1.96 | 1.75 | 1.06 |
| FQCPICGAVFTQKGNLLRHIKL [46F_47Q_49P_50I_52G_53A_54V_55F_67L_, Q9UKT9] | 0.109 | 3.16 | 2.7 | 3.67 |
| FVCPICGAVFTQKGNLLRHIKL [46F_47V_49P_50I_52G_53A_54V_55F_67L_, Q9UKT9] | -0.253 | 1.32 | 2.04 | 2.17 |
| FICPICGAVFTQKGNLLRHIKL [46F_47I_49P_50I_52G_53A_54V_55F_67L_, Q9UKT9] | -0.717 | 0.836 | 1.86 | 1.85 |
| FSCPICGAVFTQKGNLLRHIKL [46F_47S_49P_50I_52G_53A_54V_55F_67L_, Q9UKT9] | 2.16 | 1.75 | 2.72 | 1.48 |
| FGCPICGAVFTQKGNLLRHIKL [46F_47G_49P_50I_52G_53A_54V_55F_67L_, Q9UKT9] | 3.56 | 2.54 | 2.82 | 1.23 |
| FRCEICGRHFTQKGNLLRHIKL [46F_47R_49E_50I_52G_53R_54H_55F_67L_, Q9UKT9] | -2.34 | -2.75 | -1.24 | -1.05 |
| FLCEVCGAYFTQKGNLLRHIKL [46F_47L_49E_50V_52G_53A_54Y_55F_67L_, Q9UKT9] | -0.235 | -1.51 | 0.35 | 0.301 |
| FNCNQCGRWFTQKGNLLRHIKL [46F_47N_49N_50Q_52G_53R_54W_55F_67L_, Q9UKT9] | -2.05 | -2.2 | -1.98 | -1.8 |
| LLCNQCGFPCTQKGNLLRHIKL [46L_47L_49N_50Q_52G_53F_54P_55C_67L_, Q9UKT9] | -1.89 | -1.87 | -1.69 | -1.84 |
| FECEVCGAMFTQKGNLLRHIKL [46F_47E_49E_50V_52G_53A_54M_55F_67L_, Q9UKT9] | -1.4 | -1.93 | 0.328 | 1.08 |
| FQCEVCGAMFTQKGNLLRHIKL [46F_47Q_49E_50V_52G_53A_54M_55F_67L_, Q9UKT9] | -0.365 | 2.11 | 2.44 | 3.52 |
| FKCEVCGAMFTQKGNLLRHIKL [46F_47K_49E_50V_52G_53A_54M_55F_67L_, Q9UKT9] | -1.98 | -3.85 | -3.74 | -1.96 |
| FACEVCGAMFTQKGNLLRHIKL [46F_47A_49E_50V_52G_53A_54M_55F_67L_, Q9UKT9] | 3.25 | 1.34 | 0.261 | -0.323 |
| FGCEVCGAMFTQKGNLLRHIKL [46F_47G_49E_50V_52G_53A_54M_55F_67L_, Q9UKT9] | 3.32 | 2.09 | 1.16 | -0.148 |
| FHCEVCGAMFTQKGNLLRHIKL [46F_47H_49E_50V_52G_53A_54M_55F_67L_, Q9UKT9] | 1.44 | 1.27 | 0.505 | -0.808 |
| FFCEVCGAMFTQKGNLLRHIKL [46F_47F_49E_50V_52G_53A_54M_55F_67L_, Q9UKT9] | 3.14 | 3.15 | 2 | 0.314 |
| FDCEVCGAMFTQKGNLLRHIKL [46F_47D_49E_50V_52G_53A_54M_55F_67L_, Q9UKT9] | -0.122 | -0.858 | 0.0809 | 0.0891 |
| FVCEVCGAMFTQKGNLLRHIKL [46F_47V_49E_50V_52G_53A_54M_55F_67L_, Q9UKT9] | -0.335 | 1.3 | 1.8 | 2.05 |
| FNCEVCGAMFTQKGNLLRHIKL [46F_47N_49E_50V_52G_53A_54M_55F_67L_, Q9UKT9] | 0.96 | -0.745 | -0.544 | -0.743 |
| FYCEVCGAMFTQKGNLLRHIKL [46F_47Y_49E_50V_52G_53A_54M_55F_67L_, Q9UKT9] | 3.32 | 3.43 | 2.43 | 0.383 |
| FSCEVCGAMFTQKGNLLRHIKL [46F_47S_49E_50V_52G_53A_54M_55F_67L_, Q9UKT9] | 2.43 | 1.36 | 1.15 | 0.408 |
| LDCEICGFLCTQKGNLLRHIKL [46L_47D_49E_50I_52G_53F_54L_55C_67L_, Q9UKT9] | -0.807 | -1.38 | -0.989 | -0.479 |
| FACPQCGAFFTQKGNLLRHIKL [46F_47A_49P_50Q_52G_53A_54F_55F_67L_, Q9UKT9] | -0.715 | -2.49 | -1.05 | -1.87 |
